Among all 310,000 compounds or so, about 14,000 (4.5%) showed an effect of 50% or more. The effect is printed as a negative number. This is one part of a sample in which strong results are shown more often than they occur.
Each compound was assayed against human ether-à-go-go-related gene (hERG) potassium channel (human, UniProt Q12809) (assay: primary screen, population patch clamp on CHO cells stably expressing hERG; higher = less effect of the substance).
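Note: peak tail current of the secondary pulse compared with the same well before compound.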

Sequence of human ether-à-go-go-related gene (hERG) potassium channel (Q12809 whole entry, looked up): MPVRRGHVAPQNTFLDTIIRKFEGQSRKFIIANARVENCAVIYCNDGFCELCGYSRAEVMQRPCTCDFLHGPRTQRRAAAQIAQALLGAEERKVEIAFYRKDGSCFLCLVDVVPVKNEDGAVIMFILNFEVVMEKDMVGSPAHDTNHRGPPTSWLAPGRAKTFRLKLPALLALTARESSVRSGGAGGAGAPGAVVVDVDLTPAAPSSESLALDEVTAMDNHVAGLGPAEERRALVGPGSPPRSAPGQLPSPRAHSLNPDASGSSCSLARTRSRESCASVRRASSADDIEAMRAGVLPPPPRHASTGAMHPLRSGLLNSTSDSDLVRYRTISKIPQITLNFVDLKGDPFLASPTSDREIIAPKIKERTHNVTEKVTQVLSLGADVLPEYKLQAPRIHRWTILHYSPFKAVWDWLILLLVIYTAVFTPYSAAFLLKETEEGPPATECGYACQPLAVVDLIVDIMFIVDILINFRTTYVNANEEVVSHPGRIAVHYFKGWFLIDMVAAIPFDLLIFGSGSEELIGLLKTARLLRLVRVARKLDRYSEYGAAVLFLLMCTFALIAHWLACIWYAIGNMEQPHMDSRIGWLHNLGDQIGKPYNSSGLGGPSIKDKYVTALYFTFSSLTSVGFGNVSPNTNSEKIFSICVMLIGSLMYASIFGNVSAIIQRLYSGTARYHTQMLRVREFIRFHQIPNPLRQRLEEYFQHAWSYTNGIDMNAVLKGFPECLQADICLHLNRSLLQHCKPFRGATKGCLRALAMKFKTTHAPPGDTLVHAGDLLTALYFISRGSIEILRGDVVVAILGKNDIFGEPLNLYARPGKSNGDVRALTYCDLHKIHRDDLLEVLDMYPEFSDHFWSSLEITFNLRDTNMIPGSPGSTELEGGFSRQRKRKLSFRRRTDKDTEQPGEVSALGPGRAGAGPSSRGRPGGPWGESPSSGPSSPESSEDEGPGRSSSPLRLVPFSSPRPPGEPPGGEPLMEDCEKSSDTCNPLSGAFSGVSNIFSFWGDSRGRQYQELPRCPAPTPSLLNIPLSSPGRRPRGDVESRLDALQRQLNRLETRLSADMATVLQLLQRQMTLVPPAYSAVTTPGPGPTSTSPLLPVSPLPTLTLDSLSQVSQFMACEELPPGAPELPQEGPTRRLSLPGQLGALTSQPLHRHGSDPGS

Row | Compound | hERG current change (%, negative = inhibition) at 10uM [%]
1 | COc1cccc(CC2(CO)CCCN(Cc3cn(C)c4ccccc34)C2)c1 (stereo not shown) | -77.9
2 | CN1CCN(Cc2nc(-c3cccs3)no2)CC1c1ccccc1 (stereo not shown) | -8.45
3 | O=C(NCCCn1ccnc1)c1cc(S(=O)(=O)N2CCOCC2)ccc1F | 26.8
4 | N#Cc1ccc(OCC(=O)N(C2CCCCC2)C2CCS(=O)(=O)C2)cc1 (stereo not shown) | -50.1
5 | O=C(CCC1CCCCC1)NCCN1C2=NC[C@H](Cc3ccc(O)cc3)N2C[C@H]1Cc1ccc(O)cc1 | -4.37
6 | CCCCN=Cc1c(C)[nH]n(-c2ccccc2)c1=S | -4.64
7 | CCOc1ccc(C(=O)Nc2ccccc2N2CCOCC2)cc1 | -5.52
8 | COc1ccc(C(=O)NC2CCCCCC2)cc1OC1CCN(C(C)=O)CC1 | -4.48
9 | Cc1cc(NC(=O)CCC(=O)N(Cc2ccco2)C(C(=O)NC2CCCCC2)c2cccs2)no1 (stereo not shown) | -20.9
10 | Cc1cccc(C(=O)NC2CCN(CC(=O)Nc3ccccc3Cl)CC2)c1 | -49
11 | COc1ccc(Oc2nnnn2-c2ccccc2)cc1 | -16.6
12 | O=C(O)c1cccnc1SCC(=O)N1CCCc2ccccc21 | 14.6
13 | COc1ccc(CN2CCN(C(=O)Cn3nc(C(=O)O)c4ccccc4c3=O)CC2)cc1F | -37.4
14 | CCN1C(=O)/C(=C/c2cccs2)N(C)C1=S | -7.99
15 | COc1cc(NC(=O)c2cccnc2)c(Cl)cc1NC(=O)c1ccc(Cl)cc1 | -0.00342
16 | CC(NC(=O)c1cnccn1)c1ccc(S(N)(=O)=O)cc1 (stereo not shown) | -2.33
17 | Cc1ccc(OCC(O)CN2CCN(CCO)CC2)c(C)c1.Cl (stereo not shown) | 4.18
18 | O=C(NCc1ccccc1Cl)c1ccc2c(=O)n(CCCN3CCCC3=O)c(=S)[nH]c2c1 | -8.83
19 | CC(=O)N1CCN(Cc2nc3cc(NC(=O)COc4cccc(C)c4)ccc3n2C)CC1.Cl | -15.3
20 | Clc1ccc2[nH]c3c(NCCCN4CCOCC4)ncnc3c2c1 | -69.9
21 | C=CCn1c(Cc2ccccc2)nc2c(cnn2-c2ccccc2)c1=O | -34.8
22 | COC(=O)c1cccc(N(CC(=O)NC2CCCC2)C(=O)CNC(=O)c2cccs2)c1 | -1.26
23 | Cc1oc(-c2cccc(C(F)(F)F)c2)nc1CN1CCN(c2ccccn2)CC1 | -52.5
24 | Cc1cc(C)cc(NC(=O)CSc2ncc(S(=O)(=O)c3ccccc3)c(=O)[nH]2)c1 | 13.6
25 | CN1C(C(=O)NCc2ccc(OC(F)(F)F)cc2)CC2Cn3c(nc4cc(Cl)c(Cl)cc43)C21 (stereo not shown) | -77.9
